# Measured values reported in PubChem BioAssay (NCATS).
# Where a SMILES comes first, the peptide text is derived from it. [ ]: non-standard residue; d: D form. The star is where a group is joined. Benzoyl(4-tBu) = CC(C)(C)c1ccc(C(=O)*)cc1; Lys(Et2) = CCN(CC)CCCC[C@H](N)C(=O)O
# Assay: qHTS drug screen for cell cycle checkpoint inhibitors in PARPi-resistant BRCA-mutant ovarian cancer cell lines. (AID 1963452)
# Conditions: PEO1/OlaR viability, CellTiter-Glo luminescence, 96 h; measured here: PEO1 parental Z-AUC; stronger effect = lower value
# Summary of the method: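 PEO1, PEO4 and PEO1/OlaR ovarian cancer cells, 600 per well, exposed 96 h at 37C to a dilution series. Viability read by CellTiter-Glo luminescence, normalized to DMSO and empty wells; activity summarized as Z-AUC.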
row,SMILES,Z-AUC
1,CC[C@@]1(O)C(=O)OCc2c1cc1n(c2=O)Cc2c-1nc1ccccc1c2CCNC(C)C,-2.94
2,COc1ccc2[nH]c3c(c2c1)CCN[C@]31CS[C@@H]2c3c(OC(C)=O)c(C)c4c(c3[C@H](COC1=O)N1[C@@H]2[C@H]2c3c(cc(C)c(OC)c3O)C[C@@H]([C@@H]1O)N2C)OCO4,-2.79
3,CCC(C)CNCC(=O)N1CCc2sccc2C1c1cccc(C)n1 (stereo not drawn),-0.627
4,CS(=O)(=O)c1ccc(-c2cnc(NCc3ccco3)n3cnnc23)cc1,0.794
5,O=c1c(-c2ccc(O)cc2)coc2c([C@@H]3O[C@H](CO)[C@@H](O)[C@H](O)[C@H]3O)c(O)ccc12,1.96
6,CCC(=O)O[C@]1(C(=O)CO)CC[C@H]2[C@@H]3CCC4=CC(=O)CC[C@]4(C)[C@H]3CC[C@@]21C,0.73
7,O=S(=O)(Nc1ccc(-c2cccnc2)c2cccnc12)c1cccc(C(F)(F)F)c1,0.0874
8,O=C(O)c1ccccc1-c1ccc(/C=c2\sc3nc4cc(Br)cnc4n3c2=O)o1,-0.865
9,O=c1[nH]nc2c3c(cccc13)NC(CN1Cc3ccccc3C1)=N2,-0.113
10,O=C([O-])C[O-].[Pt+2],1.67
11,Cc1cc(O)cc2c1[C@]1(C)CC[C@H]3C(C)(C)CCC[C@]3(C)[C@H]1C2,0.915
12,N=C1S/C(=C\c2ccc(-c3ccc4c(c3)C(=O)NC4=O)o2)C(=O)N1c1ccc(Br)cc1,0.782
13,CCN(CC)CCCC[C@H](NC(=O)[C@H](CC(C)C)NC(=O)[C@H](C)NC(=O)[C@H](Cc1ccccc1)NC(=O)c1ccc(C(C)(C)C)cc1)C(=O)N[C@@H](CO)C(=O)OC ({Benzoyl(4-tBu)}-FAL[Lys(Et2)]S-OMe),0.227
14,CO[C@H]1/C=C/O[C@@]2(C)Oc3c(C)c(O)c4c(O)c(c5c(nc6cc(C)ccn65)c4c3C2=O)NC(=O)/C(C)=C\C=C\[C@H](C)[C@H](O)[C@@H](C)[C@@H](O)[C@@H](C)[C@H](OC(C)=O)[C@@H]1C,-1.19
15,COC(=O)[C@H]1[C@@H](O)[C@@]2(O)c3c(OC)cc(O[C@@H]4O[C@@H]([C@@H](O)CO)CO[C@H]4OC)cc3O[C@@]2(c2ccc(OC)cc2)[C@@H]1c1ccccc1,0.913
16,COc1nc(N)nc2c1ncn2C1OC(CO)C(O)C1O (stereo not drawn),-0.445
17,O=C(CCCCCCC(=O)N/N=C/c1ccc(N(c2ccccc2)c2ccccc2)cc1)NO,0.912
18,O=C(O)CCNc1cc(N2CCc3ccccc3CC2)nc(-c2cccnc2)n1,0.839
19,Cc1cc(-c2cnn3c(NCC4CC(C)(O)C4)cc(Oc4cccnc4)nc23)ccc1C(=O)NC1CC1 (stereo not drawn),0.402

row,SMILES,Z-AUC
1,CC(C)n1c(=O)cc(N[C@@H](C)c2ccccc2)[nH]c1=O,0.859
2,O=C(O)C[C@H]1CCc2c1[nH]c1ccc(OCc3ccc(C4CCCC4)c(C(F)(F)F)c3)cc21,0.981
3,Cn1cc(/C=C/C(=O)c2cccc(F)c2)cc1/C=C/C(=O)NO,0.213
4,Nc1nccc(-c2c(-c3ccc(F)cc3)ncn2C2CCN(Cc3ccon3)CC2)n1,0.6
5,CC1(C)S[C@H]2[C@H](NC(=O)[C@@H](N)c3ccc(O)cc3)C(=O)N2[C@H]1C(=O)O,0.11
6,CC(C)(NS(=O)(=O)c1ccc2c(Cl)cnc(N=C(N)N)c2c1)C(=O)O,0.762
7,CCS(=O)(=O)N1CCC(C(C)n2c(C)c(C(=O)NCc3c(OC)cc(C)[nH]c3=O)c3ccccc32)CC1 (stereo not drawn),0.975
8,CN1CCN(C(=O)[C@H]2[C@@H](C(=O)O)[C@H]3CC[C@@H]2O3)CC1,0.568
9,CC(=O)N1CCN(c2ccc(NC(=O)Cc3cnc(-c4ccnc(F)c4)c(C)c3)nc2)CC1,1.23
10,O=C(O)CCCCN(CCc1ccccc1OCc1ccc(CCc2ccccc2)cc1)Cc1ccc(C(=O)O)cc1,0.492
11,CC(=O)N[C@H]1[C@H](O[C@@H]2c3ccc(c(Cl)c3)Oc3cc4cc(c3O[C@@H]3O[C@H](CO)[C@@H](O)[C@H](O)[C@H]3NC(=O)CCCCCCCC(C)C)Oc3ccc(cc3Cl)C[C@H]3NC(=O)[C@H](N)c5ccc(O)c(c5)Oc5cc(O)cc(c5)[C@H](NC3=O)C(=O)N[C@H]4C(=O)N[C@H]3C(=O)N[C@@H]2C(=O)N[C@@H](C(=O)O)c2cc(O)cc(O[C@H]4O[C@H](CO)[C@@H](O)[C@H](O)[C@@H]4O)c2-c2cc3ccc2O)O[C@H](CO)[C@@H](O)[C@@H]1O,0.652
12,O=C(Nc1cccc(C(F)(F)F)c1)c1cccc2cc(Oc3cc(CO)ncn3)ccc12,-0.0588
13,NC1=N[C@@]2(c3cc(NC(=O)c4ccc(F)cn4)ccc3F)COC[C@H]2CS1,0.672
14,C[C@@H]1CC(=O)Nc2cccc(-c3ccc4c(c3)c(-c3cnn(C)c3)nn4C)c2N1,1.02
15,C=C1C[C@H]2C=Nc3cc(OCCCOc4cc5c(cc4OC)C(=O)N4CC(=C)C[C@H]4C=N5)c(OC)cc3C(=O)N2C1,0.729
16,O=c1ncccn1[C@@H]1O[C@H](CO)[C@@H](O)[C@H]1O,-0.911
17,CONC(=O)Nc1ccc(-c2sc3c(c2CN(C)C)c(=O)n(-c2ccc(OC)nn2)c(=O)n3Cc2c(F)cccc2F)cc1,0.895
18,CC(C)(O)CC[C@@H](O)[C@](C)(O)[C@H]1CC[C@@]2(O)C3=CC(=O)[C@@H]4C[C@@H](O)[C@@H](O)C[C@]4(C)[C@H]3CC[C@]12C,0.684
19,Cc1c(-c2c(-c3ccc(F)o3)sc3ncnc(O[C@@H](Cc4ccccc4OCc4ccnn4CC(F)(F)F)C(=O)O)c23)ccc(OCCN2CCN(C)CC2)c1Cl,0.964
